# Active and inactive are the calls of the source.
# Tests used:
# Albumin (Bos taurus) = Albumin (Bos taurus) (UniProt P02769); assay: bovine serum albumin binders on microarray, profiling panel, artefact control for SMM control protein annotation, biochemical, small-molecule microarray, Alexa647 label, 635/667 nm fluorescence (AID 1118); details: BSA-A647 binding, fluorescence 635 nm, higher = more signal;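 note: score merges 667 nm emission intensity and signal-to-noise per printed compound spot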
# Sequence of Albumin (Bos taurus) (P02769 whole entry, looked up): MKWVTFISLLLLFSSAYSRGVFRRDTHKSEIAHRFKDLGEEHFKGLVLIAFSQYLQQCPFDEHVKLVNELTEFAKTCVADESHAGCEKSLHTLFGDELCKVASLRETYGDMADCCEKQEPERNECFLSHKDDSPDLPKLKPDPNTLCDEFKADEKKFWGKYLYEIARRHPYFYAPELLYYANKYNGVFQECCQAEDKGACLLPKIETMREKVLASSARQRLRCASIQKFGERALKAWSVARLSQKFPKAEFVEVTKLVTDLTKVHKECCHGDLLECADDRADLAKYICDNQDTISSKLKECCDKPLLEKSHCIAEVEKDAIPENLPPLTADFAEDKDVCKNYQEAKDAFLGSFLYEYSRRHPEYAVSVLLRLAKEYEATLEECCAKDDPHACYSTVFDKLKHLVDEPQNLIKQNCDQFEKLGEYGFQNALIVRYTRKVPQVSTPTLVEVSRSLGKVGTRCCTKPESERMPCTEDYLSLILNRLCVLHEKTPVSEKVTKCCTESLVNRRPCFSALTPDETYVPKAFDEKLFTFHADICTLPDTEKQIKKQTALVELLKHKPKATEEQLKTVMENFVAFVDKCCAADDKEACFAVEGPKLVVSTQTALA
# [1] = small-molecule microarray binders of probe aXIP, primary screen, biochemical, NeuroSMM set, 635/667 nm fluorescence (AID 1119); details: higher = more signal, called active from +8 up or from −8 down;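 note: probe is the protein aXip251-270 applied at 1 µg/mL to compound-printed slides; binding of probe to printed compounds measured as 667 nm fluorescence plus signal to noise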
# [2] = small-molecule binders of probe aNOTCH3, primary screen, biochemical, small-molecule microarray, 635/667 nm fluorescence (AID 1120); details: higher = more signal;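 note: probe is a biotin-tagged antibody raised against NOTCH3 rather than NOTCH3 protein; score merges spot fluorescence near 667 nm with spot signal to noise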
# [3] = small-molecule binders of probe aNOTCH2, primary screen, biochemical, small-molecule microarray, 635/667 nm fluorescence (AID 1121); details: higher = more signal;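 note: score merges feature fluorescence read at 667 nm with its signal to noise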
# [4] = target: Carbonic anhydrase 2 (Homo sapiens) (UniProt P00918); assay: CAII small-molecule binders, profiling panel, biochemical, small-molecule microarray, Alexa647-labelled CAII (AID 1122); details: CAII-A647 binding fluorescence, higher = more signal
# [5] = COS7 lysate on small-molecule microarray, probe aHis, 635 nm (AID 1123); details: COS7 cell lysate, fluorescence, higher = more signal;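 note: z-score combines 667nm fluorescence intensity with signal-to-noise per printed compound spot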
# [6] = compound binding in COS7 lysate, probe aLAP1, primary screen, cell lysate, small-molecule microarray (AID 1124); details: probe aLAP1, fluorescence, higher = more signal;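 note: lysate comes from COS7 cells expressing LAP1 and is applied at 0.3 µg/mL; score merges spot fluorescence near 667 nm with signal-to-noise over triplicate slides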
# Sam68 (KHDRBS1) = assay: Sam68 small-molecule binders, primary screen, biochemical, small-molecule microarray, 635 nm fluorescence (AID 1125); details: small-molecule microarray binding, higher = more signal;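 note: score merges 667 nm channel intensity with signal to noise over triplicate slides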
# [7] = tested on: Chordin-like protein 2 (CHRDL2); assay: CHRDL2 small-molecule binders, primary screen, biochemical, small-molecule microarray, 635 nm fluorescence (AID 1126); details: small-molecule microarray binding, fluorescence 635 nm; higher = more signal;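 note: printed compound slides probed with Chrdl2 protein at 4 µg/mL for 1 h at 4 C; score merges 667 nm emission intensity with signal to noise over three replicate slides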
# [8] = target: Concanavalin-A (Canavalia ensiformis) (UniProt P02866); assay: ConA small-molecule binders, primary screen, artefact control for SMM control protein annotation, biochemical, small-molecule microarray, Alexa647 label, 635 nm (AID 1127); details: ConA-A647 binding fluorescence, higher = more signal;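 note: z combines 667 nm emission intensity with signal-to-noise across three replicate slides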
# Sequence of Concanavalin-A (Canavalia ensiformis) (P02866 whole entry, looked up): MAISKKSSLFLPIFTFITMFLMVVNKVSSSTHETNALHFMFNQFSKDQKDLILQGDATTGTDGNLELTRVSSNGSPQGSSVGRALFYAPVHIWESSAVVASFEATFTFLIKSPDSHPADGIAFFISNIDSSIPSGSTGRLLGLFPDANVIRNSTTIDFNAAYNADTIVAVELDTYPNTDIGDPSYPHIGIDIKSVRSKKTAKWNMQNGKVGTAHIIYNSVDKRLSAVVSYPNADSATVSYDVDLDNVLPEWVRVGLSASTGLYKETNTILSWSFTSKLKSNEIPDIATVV
# [9] = anti-His antibody binders, primary screen, artefact control for SMM control protein annotation, biochemical, small-molecule microarray, 635 nm fluorescence (AID 1128); details: anti-His Alexa647 antibody binding, higher = more signal;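 note: score merges feature fluorescence with signal-to-noise for each printed compound spot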
# [10] = tested on: Human papillomavirus type 1a E7 protein (residues 1-88); assay: HPV1a E7 small-molecule binders, primary screen, biochemical, small-molecule microarray, residues 1-88, 635 nm (AID 1129); details: small-molecule microarray binding, fluorescence 635 nm; higher = more signal
# [11] = target: Focal adhesion kinase 1 (Homo sapiens) (UniProt Q05397); assay: small-molecule microarray binders of FAK, primary screen, biochemical, 635/667 nm fluorescence, BSA, DTT (AID 1130); details: PTK2 binding, 635 nm fluorescence, higher = more signal;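 note: composite of spot emission at 667 nm and signal to noise over triplicate slides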
# Sequence of Focal adhesion kinase 1 (Homo sapiens) (Q05397 whole entry, looked up): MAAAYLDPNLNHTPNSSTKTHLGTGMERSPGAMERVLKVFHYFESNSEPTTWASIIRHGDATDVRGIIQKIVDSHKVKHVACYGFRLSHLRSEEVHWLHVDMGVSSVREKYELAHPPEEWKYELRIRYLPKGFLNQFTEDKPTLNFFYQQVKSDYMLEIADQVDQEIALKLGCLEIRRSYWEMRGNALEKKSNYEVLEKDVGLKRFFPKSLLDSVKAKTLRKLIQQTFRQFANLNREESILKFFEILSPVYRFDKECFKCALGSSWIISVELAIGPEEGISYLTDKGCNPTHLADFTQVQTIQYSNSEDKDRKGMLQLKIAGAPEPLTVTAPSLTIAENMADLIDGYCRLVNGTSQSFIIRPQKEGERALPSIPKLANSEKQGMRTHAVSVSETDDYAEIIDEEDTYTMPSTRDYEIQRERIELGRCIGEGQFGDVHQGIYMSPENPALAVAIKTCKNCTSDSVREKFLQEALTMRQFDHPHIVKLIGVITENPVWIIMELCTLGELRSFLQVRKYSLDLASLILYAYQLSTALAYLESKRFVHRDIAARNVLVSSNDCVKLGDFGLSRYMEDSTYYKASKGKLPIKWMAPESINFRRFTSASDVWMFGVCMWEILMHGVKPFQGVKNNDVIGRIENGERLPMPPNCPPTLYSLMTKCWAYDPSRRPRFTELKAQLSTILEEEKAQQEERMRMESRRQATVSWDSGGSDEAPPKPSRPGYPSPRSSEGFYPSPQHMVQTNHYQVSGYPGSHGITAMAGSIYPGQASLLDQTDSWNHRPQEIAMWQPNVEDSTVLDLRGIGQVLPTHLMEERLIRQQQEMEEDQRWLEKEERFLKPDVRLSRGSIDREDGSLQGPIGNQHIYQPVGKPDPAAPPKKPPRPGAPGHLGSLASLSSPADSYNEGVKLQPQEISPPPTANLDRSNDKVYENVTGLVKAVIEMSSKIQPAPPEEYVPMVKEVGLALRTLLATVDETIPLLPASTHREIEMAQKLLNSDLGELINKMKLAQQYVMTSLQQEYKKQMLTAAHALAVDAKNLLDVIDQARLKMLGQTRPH
# [12] = tested on: Fibrinogen (Alexa647-labelled); assay: fibrinogen binders on compound microarrays, profiling panel, artefact control for SMM control-protein annotation, biochemical, small-molecule microarray, 635/667 nm fluorescence (AID 1131); details: fibrinogen-A647 binding fluorescence, higher = more signal;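 note: z-score merges 667 nm fluorescence with per-spot signal-to-noise over triplicate slides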
# [13] = target: Follistatin (Homo sapiens) (UniProt P19883); assay: follistatin binders on small-molecule microarrays, primary screen, biochemical, small-molecule microarray, 635/667 nm fluorescence (AID 1132); details: FST binding, 635 nm fluorescence, higher = more signal
# Sequence of Follistatin (Homo sapiens) (P19883 whole entry, looked up): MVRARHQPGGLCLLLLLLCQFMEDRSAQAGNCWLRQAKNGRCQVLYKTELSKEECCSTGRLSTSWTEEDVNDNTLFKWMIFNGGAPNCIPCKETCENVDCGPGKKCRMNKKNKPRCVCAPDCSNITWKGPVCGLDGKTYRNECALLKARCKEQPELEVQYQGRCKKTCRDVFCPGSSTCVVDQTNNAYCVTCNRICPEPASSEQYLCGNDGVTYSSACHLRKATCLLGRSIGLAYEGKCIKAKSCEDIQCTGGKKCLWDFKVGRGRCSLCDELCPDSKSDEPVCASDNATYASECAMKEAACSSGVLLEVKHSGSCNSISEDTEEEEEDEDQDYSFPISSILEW
# [14] = target: Fibroblast growth factor 2 (Homo sapiens) (UniProt P09038); assay: FGF2 binders on small-molecule microarrays, primary screen, biochemical, small-molecule microarray, 635/667 nm fluorescence (AID 1133); details: small-molecule microarray binding, FGF2, fluorescence 635/667; higher = more signal
# Sequence of Fibroblast growth factor 2 (Homo sapiens) (P09038 whole entry, looked up): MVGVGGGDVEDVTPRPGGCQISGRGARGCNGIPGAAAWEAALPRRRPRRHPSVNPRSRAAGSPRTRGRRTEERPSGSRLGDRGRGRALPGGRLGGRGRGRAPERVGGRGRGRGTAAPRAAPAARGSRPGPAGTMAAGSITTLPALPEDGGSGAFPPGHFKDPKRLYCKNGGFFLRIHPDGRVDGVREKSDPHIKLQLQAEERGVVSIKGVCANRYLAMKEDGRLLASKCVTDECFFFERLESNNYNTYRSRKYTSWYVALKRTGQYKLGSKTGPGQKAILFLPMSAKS
# [15] = mitochondrial membrane potential change in A549 cells, profiling panel, cell-based, JC-1 fluorescence, basal, 24 h, 100 nL (AID 1138); details: higher = more signal;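 note: A549 lung adenocarcinoma cells under basal conditions with no added stimulus; test concentration not given here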
# Lefty1 = Lefty1 binders on small-molecule microarrays, primary screen, biochemical, small-molecule microarray, 635/667 nm fluorescence (AID 1139); details: small-molecule microarray binding, fluorescence 635/667; higher = more signal
# [16] = tested on: wheat germ agglutinin (Triticum aestivum), Alexa647-labelled; assay: wheat germ agglutinin binders on compound microarrays, profiling panel, artefact control for SMM control-protein annotation, biochemical, small-molecule microarray, 635/667 nm fluorescence (AID 1140); details: WGA-A647 binding, 635 nm fluorescence, higher = more signal;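 note: score merges 667 nm feature emission with signal to noise over triplicate slides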
# [17] = target: Luciferin 4-monooxygenase (Photinus pyralis) (UniProt P08659); assay: firefly luciferase enzyme inhibitors, primary screen, biochemical, luminescence, purified enzyme, 2006 set (AID 1141); details: SteadyGlo luminescence, 30 min, higher = more signal, called active from +8 up or from −8 down;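 note: cell-free assay with purified firefly luciferase at 100 ng per well in PBS; test concentration not given here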
# Sequence of Luciferin 4-monooxygenase (Photinus pyralis) (P08659 whole entry, looked up): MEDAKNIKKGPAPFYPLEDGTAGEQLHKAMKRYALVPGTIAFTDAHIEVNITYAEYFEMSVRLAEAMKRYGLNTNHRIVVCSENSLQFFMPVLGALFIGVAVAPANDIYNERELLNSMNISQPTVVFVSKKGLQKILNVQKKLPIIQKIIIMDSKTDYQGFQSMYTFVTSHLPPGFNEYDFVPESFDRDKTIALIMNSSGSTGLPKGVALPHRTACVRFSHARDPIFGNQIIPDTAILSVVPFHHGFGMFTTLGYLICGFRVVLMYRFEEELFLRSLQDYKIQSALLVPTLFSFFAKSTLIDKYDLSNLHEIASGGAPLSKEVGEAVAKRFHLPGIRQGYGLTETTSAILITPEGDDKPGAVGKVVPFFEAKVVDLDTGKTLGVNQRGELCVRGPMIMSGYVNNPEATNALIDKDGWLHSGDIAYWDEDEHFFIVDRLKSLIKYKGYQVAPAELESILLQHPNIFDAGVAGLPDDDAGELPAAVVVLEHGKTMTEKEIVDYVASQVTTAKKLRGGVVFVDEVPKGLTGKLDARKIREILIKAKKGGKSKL
SMILES,composite z-score (Albumin (Bos taurus)),composite Z-score [1],composite z-score [2],composite z-score [3],composite z-score [4],composite z-score [5],composite z-score [6],composite z-score (Sam68 (KHDRBS1)),composite z-score [7],composite z-score [8],composite z-score [9],composite z-score [10],composite z-score [11],composite z-score [12],composite z-score [13],composite z-score [14],z-score [15],composite z-score (Lefty1),composite z-score [16],z-score [17]
C#CCN1[C@H](/C=C/C2CC2)[C@H](Cc2ccccc2)OC(=O)[C@@H]1Cc1ccccc1,-0.159,-0.95 (inactive),-0.124,-0.0759,0.2,0.24,0.092,0.257,0.509,0.0816,0.924,0.743,0.229,0.884,0.578,0.242,3.8,0.536,-0.153,-0.373 (inactive)
COc1cc2c(cc1OC)CN(C(=O)[C@H]1[C@@H]3C(=O)O[C@@H](c4ccccc4)[C@@H](c4ccccc4)N3[C@@H](c3ccccc3OCCO)[C@]13C(=O)Nc1ccc(C#CCCO)cc13)CC2,0.766,0.397 (inactive),0.0268,-0.118,0.383,0.935,-0.0376,1.33,0.579,1.11,1.1,1.2,0.612,0.871,1.18,1.65,-0.486,1.13,0.524,-0.255 (inactive)
CCCCN1CC=CC23O[C@@H]4C=CCCOC(=O)C4[C@H]2C(=O)N(CCCCCO)[C@@H]3C1=O (stereo not given in full),0.438,0.251 (inactive),-0.297,-0.132,0.861,-0.0221,-0.327,-0.444,-0.882,-0.131,1.88,-0.306,0.779,-0.905,-0.592,-0.437,0.976,-0.0266,0.0604,-0.469 (inactive)
CCCCCCCCCCC(O)C1C=CC2C(=O)NC(=O)C2N1Nc1ccc(Cl)cc1Cl (stereo not given),0.145,-0.383 (inactive),-0.0288,-0.077,0.442,1.66,0.192,-0.0789,0.0425,0.248,0.997,0.186,0.459,0.331,-0.184,-0.942,-0.863,-1.14,0.117,-0.836 (inactive)
COc1cc(OC)c(C(O)C2C=CC3C(=O)NC(=O)C3N2Nc2ccccn2)cc1Br (stereo not given),-0.257,0.172 (inactive),-0.0026,-0.0598,0.819,0.973,0.487,0.755,1.02,0.747,2.02,0.683,0.124,0.368,0.573,0.562,0.0938,0.483,0.0687,-1.36 (inactive)
COc1ccc([Si](C)(C)[C@@H]2[C@@H](CCO)O[C@]3(C(=O)N(Cc4cccc(N5CCOC5=O)c4)c4ccccc43)[C@H]2C)cc1,0.757,-0.295 (inactive),0.326,-0.0907,0.219,0.531,-0.231,1.15,-0.0408,1.12,0.0657,0.981,-0.0325,0.9,1,0.568,-0.393,0.26,1.08,-0.335 (inactive)
CN1C(=O)C2C=CC(C(O)c3ccccc3)N(N3CCCCC3)C2C1=O (stereo not given),0.988,-0.123 (inactive),0.237,0.0521,0.846,2.37,0.676,1.02,-0.409,0.872,0.841,1.04,0.352,0.412,0.602,-0.234,0.0958,0.0104,0.573,-0.136 (inactive)
CC(=O)n1cc(C(O)C2C=CC3C(=O)NC(=O)C3N2Nc2ccccn2)c2ccccc21 (stereo not given),0.281,-0.0662 (inactive),-0.116,-0.176,0.817,0.688,0.248,0.0906,0.549,0.551,0.426,0.355,1.74,0.0552,0.242,-0.219,0.471,-0.0259,0.0414,-1.35 (inactive)
COC(=O)[C@@]1(Cc2ccccc2)[C@H]2c3cc(C(=O)N(C)C)n(CCc4c[nH]c5ccc(O)cc45)c3C[C@H]2CN1C(=O)c1ccccc1,1.01,0.492 (inactive),0.238,0.153,0.858,2.15,1.29,0.878,-0.676,0.0221,1.53,1.23,0.772,-0.0969,1.35,-0.0235,-0.409,0.171,0.173,-2.82 (inactive)
COCCCNC(=O)[C@@]1(CCS(=O)(=O)c2ccccc2)N=C(c2ccc(OCCCO)cc2)O[C@H]1c1ccccc1N=[N+]=[N-],0.955,0.164 (inactive),0.307,-0.0316,0.695,3.05,0.743,1.3,-0.154,1.07,0.328,1.25,-0.0191,1.02,1.3,0.786,-0.341,1.27,1.01,-8.3 (active)
NC(=O)[C@@H]1[C@H]2C(=O)O[C@H](c3ccccc3)[C@H](c3ccccc3)N2[C@H](c2ccc(O)cc2)[C@@]12C(=O)Nc1ccc(C#CC3=CCCCC3)cc12,0.299,1.1 (inactive),0.81,-0.117,0.411,2,0.331,0.449,-0.0967,0.426,1.43,1.18,0.284,0.789,1.02,-0.201,-2.5,0.847,1.03,-0.589 (inactive)

# — PubChem BioAssay
